Many of the other results were omitted from the sample, so hits are more common in it than they were.
Tb PYK inh = inhibitors of Trypanosoma brucei pyruvate kinase; Q57TT1; TbPYK enzyme, Kinase-Glo Plus ATP luminescence, 45 min; Potency, µM (doses to about 76.8 µM), usual class: inhibitors; actives 0.12% (n = 410,000); also: nearly all actives have a fitted effect of over 50% in size
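Enzyme and substrate buffer are dispensed first and compound is pin-transferred. ADP at 130 uM final then starts the reaction, which runs 45 min at room temperature. Detection reagent is added for 10 min before luminescence is imaged.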
RE007 growth inh = less growth of the S. pombe RE007 Vpr strain; actives 0.21% (n = 360,000); Potency, µM (titrated, usually from 92.2 µM), actives largely listed as inhibitors; AID 651644; S. pombe RE007 Vpr strain, BacTiter-Glo ATP luminescence, 24 h; active = well fitted falling curve with a large enough effect; inconclusive = small, poorly fitted or top-dose-only effect; inactive = no such curve, though single readings can be large or run the other way; also: nearly all actives have a fitted effect of over 50% in size
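Fission yeast RE007 carrying one integrated HIV-1 vpr copy, seeded at OD 0.01 in PMG+AL medium with 23 nL pinned compound. Grown 24 h at 30 degrees; viability read by BacTiter-Glo luminescence after 5 min.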
LmPK inhibitor = LmPK (Leishmania mexicana) enzyme inhibition | Q27686 | purified LmPK, Kinase-Glo ATP luminescence, 1 h | Potency, µM (top dose mostly 57.5 µM), most hits filed as inhibitors | actives 0.37% (n = 290,000)
Target sequence (Q27686 whole entry, looked up): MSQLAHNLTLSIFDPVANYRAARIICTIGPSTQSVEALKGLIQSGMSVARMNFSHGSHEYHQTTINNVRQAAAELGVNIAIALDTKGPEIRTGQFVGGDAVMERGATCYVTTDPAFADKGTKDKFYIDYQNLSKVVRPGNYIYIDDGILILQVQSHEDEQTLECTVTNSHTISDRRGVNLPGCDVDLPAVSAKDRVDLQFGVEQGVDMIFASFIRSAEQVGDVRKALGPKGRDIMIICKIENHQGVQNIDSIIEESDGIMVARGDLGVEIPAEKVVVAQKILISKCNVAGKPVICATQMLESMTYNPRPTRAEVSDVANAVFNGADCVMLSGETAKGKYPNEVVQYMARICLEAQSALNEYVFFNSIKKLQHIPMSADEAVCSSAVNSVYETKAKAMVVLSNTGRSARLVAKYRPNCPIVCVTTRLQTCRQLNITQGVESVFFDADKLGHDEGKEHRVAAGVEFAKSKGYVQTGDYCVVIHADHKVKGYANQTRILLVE
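Purified LmPK (0.1 nM) converted ADP (0.1 mM) to ATP with PEP (0.5 mM) in imidazole buffer pH 7.2 with KCl and MgCl2, 1 h at room temperature. ATP was read by Kinase-Glo luminescence; data normalized to uninhibited and no-enzyme controls.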
Shiga toxin inh = blocks Shiga toxin action in Vero cells; Vero cells, Shiga toxin protein synthesis inhibition reporter; inhibition, % at 38.7 µM; actives 9.2% (n = 290,000); AID 2315; in the data active = inhibition mostly above about 28%, no sharp cut-off; inactive = mostly below about 43%
Giardia FBPA inh = Giardia lamblia aldolase inhibition | actives 0.71% (n = 290,000) | Potency, µM (series often up to 59.6 µM), actives largely listed as inhibitors | purified Giardia FBPA | A8B2U2; also: nearly all actives have a fitted effect of over 55% in size
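Giardia FBPA (40 nM reagent) was preincubated 10 min at RT with compound (up to 57.5 uM final), then substrate plus GAPDH/TPI/NAD/arsenate coupling system with diaphorase/resazurin was added; resorufin fluorescence (525/598 nm) was read after 20 min.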
CHX counter = counter-screen hit for Shiga toxin inhibitors, cycloheximide. cell reporter, cycloheximide protein synthesis inhibition counterscreen. max response, %. actives 12% (n = 300,000); in the data active = max response mostly above about 13%, no sharp cut-off; inactive = mostly below about 14%; also: read at 38.3 µM for the half of the compounds with a filed dose
A number is an active result; 0 = inactive; ? = inconclusive; - = no result given; + = active, no number; [ ] = dose if it differs, or a comment. Unless noted, calls follow the shape of the dose curve; as a rule, active = well fitted curve in the direction sought with a large enough effect; inconclusive = small, poorly fitted or top-dose-only effect, or another doubt; inactive = no such curve, though single readings can be large; an effect the other way counts as inactive or inconclusive.

SMILES	Tb PYK inh	RE007 growth inh	LmPK inhibitor	Shiga toxin inh	Giardia FBPA inh	CHX counter
O=C(NC1CC1)c1ccc(CSCc2cccc(F)c2)o1	0	0	0	0	0	11.2
CC(C)c1ccc(C(=O)Nc2ccc(S(=O)(=O)NC3=NCCCCC3)cc2)cc1	0	0	-	-	-	-
CCSc1nnc2c3cc(CC)ccc3n(C)c2n1	0	0	0	0	0	+
Cc1ccc(-n2c(=O)c3cccnc3n2CC(=O)Nc2cc(C)cc(C)c2)cc1	0	-	-	-	-	-
Fc1ccc2nc(Nc3ccccc3)sc2c1	0	0	0	117.9	0	36.1
O=C(CCc1nnc(CCCc2ccccc2)o1)NCCc1ccco1	0	0	0	74	0	43
COCCCNC(=S)NNC(=O)c1csc2ccccc12	0	?	0	0	0	0
Cc1c(Cl)cccc1NC(=O)CN1C(=O)COc2ccc(S(=O)(=O)N3CCCCCC3)cc21	0	-	-	-	-	-
COc1ccc(CN2C(=O)C(CC(=O)NCC3CCCCC3)CC(C(=O)N3CCOCC3)=C2C)cc1 (stereo unspecified)	0	0	-	-	-	-
COc1ccc(Cl)cc1NC(=O)CSC1=Nc2ccccc2C2=NC(CC(=O)NCc3ccc4c(c3)OCO4)C(=O)N12 (stereo unspecified)	0	-	-	-	-	-
COc1ccc(C(=O)Nc2ccc3cn[nH]c3c2)c(OC)c1	0	0	0	123	0	63
O=c1c(O)c(-c2cc(O)c(O)c(O)c2)oc2cc(O)cc(O)c12	?	0	-	-	?	-
CCc1ccc(NCc2cc3cc(OC)c(OC)cc3n(CC(=O)Nc3cc(C)ccc3C)c2=O)cc1	0	-	-	-	-	-
C=CCC[C@H](CCCCC)OC(=O)/C=C/[C@@H](O)[C@H](O)C[C@H](O)CC=C	0	0	-	-	-	-
Cc1cc(=O)[nH]c(N/N=C/c2cc(C)n(-c3ccccc3)c2C)n1	0	0	0	95	0	34
CN(CCCS(=O)(=O)[O-])c1ccc(/C=C/c2ccc3ccccc3[n+]2C)cc1	0	0	0	0	0	0
Oc1ccc(N=Cc2ccc(OCc3ccccc3)cc2)cc1	0	0	0	80.1	19.9µM	43.6
CNC(=O)Oc1ccc(-c2cn3cc(C)ccc3n2)cc1	0	?	0	0	0	0
O=C(Nc1cccnc1)c1ccc([N+](=O)[O-])s1	0	0	-	-	-	-
Cc1ccc(C(=O)NCC(=O)NC23CC4CC(CC(C4)C2)C3)cc1	0	0	0	69	-	37
CCn1c(NCc2ccc(OC)cc2)nc2ccccc21	0	0	0	22.7	0	12.0
Nc1cnc(-c2ccccc2)nc1Cl	0	0	0	13	0	0
CN(C)C(=O)c1cc(C(=O)c2ccc(Cl)cc2Cl)c[nH]1	0	0	0	99	0	51
Cc1ccccc1C(=O)NNC(=O)c1ccoc1C	0	0	0	0	0	0
CCN(c1ccccc1)S(=O)(=O)c1c(C)nc2scc(C)n2c1=O	0	-	-	-	-	-
SMILES	Tb PYK inh	RE007 growth inh	LmPK inhibitor	Shiga toxin inh	Giardia FBPA inh	CHX counter
O=C1c2ccccc2C(=O)N1SC1CCCCC1	?	45µM	0	0	0	0
Cc1ccc(CNC(=O)CCCN2C(=O)CCn3nc(-c4cccn4C)cc32)cc1	0	-	-	-	-	-
CC(=O)Nc1ccc(S(=O)(=O)N(C)CC(=O)N2CCN(C(=O)c3ccco3)CC2)cc1	0	0	-	-	-	-
CCN(CC)C(=O)c1cc2c(=O)oc3ccccc3c2s1	0	0	0	34	0	27
COc1cc(C2Nc3ccccc3C(=O)N2c2ccc3c(c2)OCCO3)ccc1OCC(C)C (stereo unspecified)	0	0	0	61	0	31
CCOc1ccccc1NS(=O)(=O)c1c(C)nc2sccn2c1=O	0	-	-	-	-	-
O=C(NCc1ccccc1)c1ccc(C(=O)NCc2ccccc2)cc1	0	0	-	-	-	-
O=C(Nc1ccccc1C(F)(F)F)c1ccccn1	0	0	0	0	0	32
Cc1nc(N)nc(-c2ccccc2O)n1	0	0	0	0	0	24
CCOC(=O)c1c(C)[nH]c(C(=O)C(C)Sc2ccc(Cl)cc2)c1C (stereo unspecified)	0	0	0	0	-	19
Cc1ccc(C)c(NC(=S)N2CCCC2)c1	0	0	0	0	0	0
O=C(Nc1ccc2c(c1)OCCO2)c1ccc(CN2CCOCC2)cc1	0	0	0	73	0	50
COc1ccc2cc3c(N)c(C(=O)N4CCCC4)sc3nc2c1	0	?	0	101	0	69
Cc1ccccc1/C=c1\s/c(=C\C(=O)C(C)(C)C)[nH]c1=O	0	0	0	0	0	24
Cc1cccc(C(=O)N/N=C/c2cc(Br)c(Br)o2)c1	0	0	0	33	0	0
O=C1CC(c2ccccc2Cl)CC(O)=C1C=Nc1ccccc1 (stereo unspecified)	0	?	0	0	0	0
Cc1ccnc(NC(=O)c2ccc(Cl)c(NC(=O)c3ccccc3C)c2)c1	0	0	0	0	0	16
Cc1ccc(OCCCn2cc(C#N)c3ccccc32)cc1	0	0	0	68	0	24
COc1ccc(-c2nc(/C=C3\C(C)=Nc4ccccc43)c(O)o2)cc1	0	0	0	0	0	0
O=C(CSc1nc2ccc(Cl)cc2[nH]1)NCCc1ccccc1	0	0	0	0	0	0
CCOc1cc(/C=N/Nc2nn3cnnc3c3ccccc23)ccc1O	0	0	16µM	0	0	12
COC(=O)C(C)NC(=O)c1ccc(C(C)(C)C)cc1 (stereo unspecified)	0	0	0	77	0	31
Cc1ccc(C(=O)OCc2nnc(-c3ccccc3)o2)s1	0	0	-	-	-	-
COCC(C)n1c(C)cc(C(=O)COC(=O)c2cc(=O)[nH]c3ccccc23)c1C (stereo unspecified)	0	0	-	-	-	-
O=C(Nc1ccc(O)cc1)N1CCOCC1	0	0	0	0	0	0
SMILES	Tb PYK inh	RE007 growth inh	LmPK inhibitor	Shiga toxin inh	Giardia FBPA inh	CHX counter
Cc1cc(N(C)N)nc(NC(=O)NS(=O)(=O)c2ccccc2Cl)n1	0	0	0	0	?	16.3
COc1ccc2c(=O)c3ccccc3oc2c1	0	0	0	42	0	33
C[C@]1(C(=O)NCCN2CCOCC2)C=C[C@@H](Cc2ccccc2)N1C(=O)c1ccccc1	0	0	0	0	0	0
CSCC[C@H](NC(=O)[C@H](Cc1ccccc1)n1c(=O)[nH]c2ccccc2c1=O)C(=O)N1CCC[C@H]1C(=O)O	0	0	0	0	0	0
NC(c1csc(Nc2ccc(C(F)(F)F)cn2)n1)C1CCCCC1 (stereo unspecified)	0	0[18.4 µM]	-	-	-	-
COc1ccc(OC)c(CNC(=O)c2ccc(Sc3ccc(C)cc3)c(N)c2)c1	0	-	-	-	-	-
O=C(CCCCn1cnc2c(=S)nc[nH]c21)Nc1ccc(C(=O)O)c(O)c1	?	0	-	-	-	-
COc1ccc(-n2cccc2/C=C2/NC(=O)N(c3cccc(Cl)c3)C2=O)cc1	0	0	0	0	0	22
